MITF TRPM1 HTS – MITF TRPM1 promoter activation in melanoma cells; activation, % at 12.5 µM; actives 0.75% (n = 300,000); AID 588334; SK-MEL-5 TRPM1-promoter luciferase, 24 h; % of positive control, neutral wells = 0;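 active = mean activation of at least 80% with every replicate also reaching 80%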;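 also: 0% = neutral control wells and 100% = parthenolide positive control wells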
TRPM1 prom inh – MITF TRPM1 promoter inhibition in SK-MEL-5 cells; AID 488899; actives 0.83% (n = 330,000); inhibition, % at 12.5 µM; SK-MEL-5 TRPM1 promoter luciferase, 24 h;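 active = mean inhibition across replicates of 60% or more, whatever share of single replicates reaches that level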
Wnt bcat act – activates Wnt/beta-catenin signaling in a reporter cell assay. AID 743398. actives 1.2% (n = 300,000). activator, plate reader. activation, % at 9.35 µM; in the data active = activation above about 30%, passing the limit was not always enough;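 also: 0% = neutral control wells and 100% = positive control wells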
EWS-Fli block – blocks EWS/Fli oncoprotein-driven transcription | A673 NR0B1-luciferase reporter, viability-normalised | inhibition, % at 12.6 µM | actives 0.67% (n = 350,000) | AID 651661;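 active = mean inhibition of at least 50% after viability correction, with every replicate also passing that limit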;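 also: firefly luciferase signal divided by Alamar Blue viability fluorescence both relative to DMSO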
PAX8 inh HTS – lowers PAX8-driven luciferase in RMG-I cells. AID 652154. actives 1.2% (n = 360,000). inhibition, % at 12.6 µM. RMG-I TPO-luciferase reporter, SteadyGlo, 24 h;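 active = mean replicate inhibition at least 60% with every replicate also reaching 60%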;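 also: luciferase light reporting Pax8 driven TPO promoter activity; plate controls were median of neutral control wells for no effect and mitoxantrone controls for full effect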
esBAF inh – SWI/SNF esBAF complex inhibition; mouse ES cells, Bmi1-luciferase knock-in reporter, 24 h; 100% = twice the neutral-well signal; reporter increase, % at 12.5 µM; actives 2% (n = 350,000); in the data active = activation above about 40%;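 also: 0% = median of the plate's neutral control wells and 100% = double that signal; a rise in the Bmi1 reporter signal indicates esBAF inhibition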
Numbers without * were called inactive. Rows were chosen to be rich in hits. Some 4% of all compounds tested hit in one or more screens of this group.

Results for COCC(=O)N1[C@H](CO)[C@@H]2c3ccccc3N(C(=O)c3ccncc3)C[C@@H]21 ?
EWS-Fli block: -1; PAX8 inh HTS: -6; esBAF inh: -1

Results for Cc1ccc(NC(=O)CSc2nc3ccccc3c(=O)n2Cc2cccs2)cc1 ?
MITF TRPM1 HTS: 8; TRPM1 prom inh: -7; Wnt bcat act: 1; EWS-Fli block: -22; PAX8 inh HTS: 66*

How did C[C@@H]1CCCCO[C@@H](CN(C)S(=O)(=O)c2cn(C)cn2)[C@H](C)CN([C@@H](C)CO)C(=O)c2cc(NS(=O)(=O)c3ccccc3)ccc2O1 do in these assays?
EWS-Fli block: -21; PAX8 inh HTS: 15; esBAF inh: 11

What do the screens show for `CSc1nc(Cl)cc(Nc2ccc(O)cc2)n1`?
MITF TRPM1 HTS: 20; TRPM1 prom inh: -22; Wnt bcat act: 38*; EWS-Fli block: -46; PAX8 inh HTS: -58

How did Cc1cccc(-c2nnc(-c3cccc(NC(=O)Cc4cccs4)c3)o2)c1 do in these assays?
MITF TRPM1 HTS: 56; TRPM1 prom inh: -61; esBAF inh: 80*

How did CC(=O)Nc1nnc(SCc2ccc(F)cc2)s1 do in these assays?
MITF TRPM1 HTS: 47; TRPM1 prom inh: -47; Wnt bcat act: 17; esBAF inh: 46*

What do the screens show for `Cc1nn(-c2ccccc2)c(C)c1C(=O)OCC(=O)Nc1ccc2c(c1)OCO2`?
TRPM1 prom inh: -2; esBAF inh: 5

What do the screens show for `O=C(C[C@@H]1CC[C@@H](NC(=O)C2CCOCC2)[C@@H](CO)O1)Nc1ccccc1`?
EWS-Fli block: 15; PAX8 inh HTS: -11

How did CCc1nnc(NS(=O)(=O)c2ccc(N)cc2)s1 do in these assays?
MITF TRPM1 HTS: 10; TRPM1 prom inh: -6; Wnt bcat act: 79*; EWS-Fli block: -11; PAX8 inh HTS: 2; esBAF inh: -6

How did CCC(=O)Nc1ccc(Br)cn1 do in these assays?
MITF TRPM1 HTS: -5; TRPM1 prom inh: 7; Wnt bcat act: -1; EWS-Fli block: -1; PAX8 inh HTS: -1; esBAF inh: 0

Results for COc1ccc(C(=O)CC(=O)c2ccccc2O)cc1 ?
MITF TRPM1 HTS: 58; TRPM1 prom inh: -68; Wnt bcat act: 18; EWS-Fli block: -89; PAX8 inh HTS: -152; esBAF inh: 39

What do the screens show for `C[C@H](CO)N1C[C@H](C)[C@H](CN(C)Cc2ccc(Oc3ccccc3)cc2)Oc2ccc(NC(=O)CCCN(C)C)cc2C1=O`?
PAX8 inh HTS: -4; esBAF inh: -1

Results for NNCCc1ccccc1 ?
MITF TRPM1 HTS: 60; TRPM1 prom inh: -65; Wnt bcat act: 27; EWS-Fli block: -47; PAX8 inh HTS: -75; esBAF inh: 63*

How did O=C(Nc1ccccc1F)N1CCCCN2[C@H](C1)[C@H](c1ccc(/C=C/c3ccccc3)cc1)[C@@H]2CO do in these assays?
EWS-Fli block: -3; PAX8 inh HTS: 39; esBAF inh: 3

How did CCC(=O)N1CC2(CCN(S(C)(=O)=O)CC2)c2c(n(C)c3cc(OC)ccc23)[C@@H]1CO do in these assays?
EWS-Fli block: 5

What do the screens show for `O=[N+]([O-])/C=C/c1c(OCc2ccccc2)ccc2ccccc12`?
MITF TRPM1 HTS: -98; TRPM1 prom inh: 98*; esBAF inh: 23

What do the screens show for `Cc1cc(C)nc(Nc2n[nH]c(-c3ccccc3Br)n2)n1`?
TRPM1 prom inh: -32; esBAF inh: 44*

Results for C[C@@H]1CCCCO[C@@H](CN(C)C(=O)NC2CCCCC2)[C@H](C)CN([C@@H](C)CO)C(=O)c2cc(NC(=O)Nc3ccc(C(F)(F)F)cc3)ccc2O1 ?
EWS-Fli block: 9; PAX8 inh HTS: 76*; esBAF inh: 16
